Results as given in PubChem BioAssay AID1159580 (chemical genetic matrix, 2015).
In all, about 5,500 compounds went through this assay and about 2,000 (36%) were called active. Not shown: some 18% with an inconclusive outcome. This is one part of the list. A number with no mark means an inactive call. Cut-off read from the data, not from the text of the source: active = normalized growth mostly below about 0.91 (no sharp cut-off); inconclusive = no clear call, values can overlap the other calls; inactive = mostly above about 0.92.

Experiment: chemical genetic growth profiling, strain panel (AID 1159580);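 note: tested at 20 µM; growth read once vehicle control cultures reached saturation at 30 °C; 1 = growth at the plate median or of vehicle wells; lower values mean less growth of the strain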
Settings: S. cerevisiae deletion strains, growth OD
[1] = locus YAL013W, strain DEP1, active compounds read low
[2] = locus YDR150W, strain NUM1, active compounds read low
[3] = locus YHR030C, strain SLT2, active compounds read low
[4] = locus YJL095W, strain BCK1, active compounds read low
[5] = locus YMR307W, strain GAS1, active compounds read low
[6] = locus YPL241C, strain CIN2, active compounds read low
[7] = locus YAL040C, strain CLN3, active compounds read low
[8] = locus YCL061C, strain MRC1 (second series), active compounds read low
[9] = locus YDR363W, strain ESC2, active compounds read low
[10] = locus YER002W, strain NOP16, active compounds read low
[11] = locus YMR263W, strain SAP30, active compounds read low
[12] = locus YNL175C, strain NOP13, active compounds read low
[13] = locus YNL197C, strain WHI3, active compounds read low
[14] = locus YNL224C, strain SQS1, active compounds read low
[15] = locus YOR083W, strain WHI5 (second series), active compounds read low

`Cc1c(O)c(C(=O)CC(C)C)c2oc3c(C(=O)CC(C)C)c(O)c(C)c(O)c3c2c1O` showed a normalized growth [1] of 1.01, a normalized growth (locus YBR021W, strain FUR4, active compounds read low) of 0.943 and a normalized growth (locus YBR229C, strain ROT2, active compounds read low) of 0.993. For the same compound, the normalized growth (locus YCL029C, strain bik1, active compounds read low) was 1.01, the normalized growth (locus YDL035C, strain GPR1, active compounds read low) was 0.994 and the normalized growth (locus YDL074C, strain BRE1, active compounds read low) was 0.978. For the same compound, the normalized growth (locus YDL101C, strain DUN1, active compounds read low) was 1, the normalized growth (locus YDL134C, strain PPH21, active compounds read low) was 0.991 and the normalized growth (locus YDL185W, strain tfp1, active compounds read low) was 1. For the same compound, the normalized growth (locus YDL192W, strain arf1, active compounds read low) was 0.987, the normalized growth (locus YDR101C, strain arx1, active compounds read low) was 0.972 and the normalized growth [2] was 1.01. The normalized growth (locus YDR162C, strain NBP2, active compounds read low) was 1, the normalized growth (locus YDR318W, strain mcm21, active compounds read low) was 0.997 and the normalized growth (locus YDR388W, active compounds read low) was 0.985. It also gave a normalized growth (locus YDR502C, strain sam2, active compounds read low) of 0.978, a normalized growth (locus YEL061C, strain CIN8, active compounds read low) of 1.01 and a normalized growth (locus YER110C, active compounds read low) of 0.995. The normalized growth (locus YER155C, strain BEM2, active compounds read low) was 0.995, the normalized growth (locus YER167W, strain BCK2, active compounds read low) was 0.996 and the normalized growth (locus YGL078C, strain dbp3, active compounds read low) was 0.985. For the same compound, the normalized growth (locus YGL086W, strain mad1, active compounds read low) was 0.989, the normalized growth (locus YGL248W, strain PDE1, active compounds read low) was 0.994 and the normalized growth (locus YGR135W, strain pre9, active compounds read low) was 0.996. The normalized growth (locus YGR252W, strain gcn5, active compounds read low) was 0.918, the normalized growth [3] was 1 and the normalized growth (locus YHR079C, strain IRE1 (second series), active compounds read low) was 0.987. The normalized growth (locus YHR094C, strain hxt1, active compounds read low) was 0.986, the normalized growth (locus YHR129C, strain ARP1, active compounds read low) was 1 and the normalized growth (locus YHR200W, strain rpn10, active compounds read low) was 0.983. It also gave a normalized growth (locus YIL066C, strain RNR3, active compounds read low) of 1, a normalized growth (locus YIL073C, strain SPO22, active compounds read low) of 0.983 and a normalized growth (locus YIL125W, strain kgd1, active compounds read low) of 0.995. For the same compound, the normalized growth (locus YIR030C, strain dcg1, active compounds read low) was 0.993, the normalized growth [4] was 0.994 and the normalized growth (locus YJL134W, strain LCB3, active compounds read low) was 1. The normalized growth (locus YJL168C, strain set2, active compounds read low) was 0.994, the normalized growth (locus YJL187C, strain SWE1 (second series), active compounds read low) was 1 and the normalized growth (locus YJR043C, strain POL32, active compounds read low) was 0.958. It also gave a normalized growth (locus YKL009W, strain mrt4, active compounds read low) of 0.977, a normalized growth (locus YKL068W, active compounds read low) of 1 and a normalized growth (locus YKL085W, strain MDH1 (second series), active compounds read low) of 1.01. The normalized growth (locus YKL085W, strain MDH1, active compounds read low) was 1.01, the normalized growth (locus YKL190W, strain CNB1, active compounds read low) was 1 and the normalized growth (locus YKR001C, strain vps1, active compounds read low) was 0.935. The normalized growth (locus YLR039C, strain RIC1, active compounds read low) was 0.787, the normalized growth (locus YLR058C, strain SHM2, active compounds read low) was 1 and the normalized growth (locus YLR102C, strain apc9, active compounds read low) was 0.982. The normalized growth (locus YLR262C, strain YPT6, active compounds read low) was 0.811, the normalized growth (locus YLR268W, strain sec22, active compounds read low) was 0.985 and the normalized growth (locus YLR330W, strain CHS5, active compounds read low) was 1. It also gave a normalized growth (locus YLR342W, strain FKS1 (second series), active compounds read low) of 0.978, a normalized growth (locus YLR371W, strain rom2, active compounds read low) of 0.999 and a normalized growth (locus YLR418C, strain cdc73, active compounds read low) of 0.92. For the same compound, the normalized growth (locus YML016C, strain PPZ1, active compounds read low) was 1.01, the normalized growth (locus YML032C, strain rad52, active compounds read low) was 0.999 and the normalized growth (locus YML124C, strain tub3, active compounds read low) was 0.99. It also gave a normalized growth (locus YMR078C, strain ctf18, active compounds read low) of 1, a normalized growth (locus YMR223W, strain ubp8, active compounds read low) of 0.996 and a normalized growth [5] of 0.827. It also gave a normalized growth (locus YNL067W, strain RPL9B, active compounds read low) of 1.01, a normalized growth (locus YNL233W, strain BNI4, active compounds read low) of 0.968 and a normalized growth (locus YNL250W, strain rad50, active compounds read low) of 1.01. For the same compound, the normalized growth (locus YNL271C, strain bni1, active compounds read low) was 1, the normalized growth (locus YNL298W, strain CLA4, active compounds read low) was 1 and the normalized growth (locus YNL307C, strain MCK1, active compounds read low) was 0.994. For the same compound, the normalized growth (locus YNR052C, strain pop2, active compounds read low) was 1.01, the normalized growth (locus YOL006C, strain TOP1, active compounds read low) was 0.977 and the normalized growth (locus YOL012C, strain htz1) was 0.768. It also gave a normalized growth (locus YOL147C, strain pex11, active compounds read low) of 0.987, a normalized growth (locus YOR061W, strain CKA2, active compounds read low) of 1 and a normalized growth (locus YOR069W, strain VPS5, active compounds read low) of 1.01. It also gave a normalized growth (locus YOR136W, strain idh2, active compounds read low) of 0.99, a normalized growth (locus YOR144C, strain elg1, active compounds read low) of 0.996 and a normalized growth (locus YOR184W, strain ser1, active compounds read low) of 0.974. The normalized growth (locus YOR316C, strain cot1, active compounds read low) was 0.986, the normalized growth [6] was 1 and the normalized growth (locus YPR119W, strain clb2, active compounds read low) was 0.989. For the same compound, the normalized growth (locus YPR141C, strain kar3, active compounds read low) was 0.991, the normalized growth (locus YPR163C, strain tif3, active compounds read low) was 0.99 and the normalized growth (locus YPR167C, strain met16, active compounds read low) was 1. For the same compound, the normalized growth (strain wtn01, active compounds read low) was 0.975.

In the case of `Nc1nc2ccc(OC(F)(F)F)cc2s1`, the normalized growth [1] is reported as 0.937, the normalized growth [7] is reported as 0.985 and the normalized growth [8] is reported as 0.979. For the same compound, the normalized growth [2] was 0.954, the normalized growth [9] was 0.943 and the normalized growth [10] was 0.979. The normalized growth [3] was 1.02, the normalized growth (locus YHR079C, strain IRE1, active compounds read low) was 1.02 and the normalized growth [4] was 0.961. It also gave a normalized growth (locus YJR066W, strain TOR1, active compounds read low) of 0.956, a normalized growth (locus YJR075W, strain HOC1, active compounds read low) of 0.918 and a normalized growth (locus YLR113W, strain HOG1, active compounds read low) of 0.94. For the same compound, the normalized growth [11] was 0.988, the normalized growth [5] was 0.856 (active) and the normalized growth [12] was 0.975. The normalized growth (locus YNL183C, strain NPR1, active compounds read low) was 0.944, the normalized growth [13] was 0.988 and the normalized growth [14] was 0.979. The normalized growth [15] was 0.938, the normalized growth (locus YOR231W, strain MKK1, active compounds read low) was 0.999 and the normalized growth (locus YPL055C, strain LGE1, active compounds read low) was 0.829 (active). The normalized growth (locus YPL256C, strain CLN2, active compounds read low) was 1.02.

`OCc1ccc(-c2nn(Cc3ccccc3)c3ccccc23)o1` showed a normalized growth [1] of 0.925, a normalized growth [7] of 1.06 and a normalized growth [8] of 1. The normalized growth [2] was 1.02, the normalized growth [9] was 1.01 and the normalized growth [10] was 0.988. The normalized growth (locus YGR078C, strain PAC10, active compounds read low) was 0.986, the normalized growth (locus YGR229C, strain SMI1, active compounds read low) was 0.841 (active) and the normalized growth [11] was 0.991. It also gave a normalized growth [12] of 0.977, a normalized growth [13] of 0.972 and a normalized growth [14] of 0.981. For the same compound, the normalized growth [15] was 0.95 and the normalized growth [6] was 1.02.
